Experimental data as given in PubChem BioAssay AID463212 (Sanford-Burnham Center for Chemical Genomics, 2010).
In all, about 330,000 compounds went through this assay and about 4,400 (1.3%) were called active.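 Rule for the calls: active = growth inhibition of the mutant yeast at or above 50%; inactive = the rest.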 Many of the other results were omitted from the sample, so actives are more common in it than they were.

assay: growth inhibitors of tim23-1 mutant yeast, primary screen, luminescence, uHTS (AID 463212);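 note: temperature-sensitive mutant grown at 25 °C; plate controls were DMSO-treated mutant yeast for no effect and medium wells lacking yeast for full effect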; conditions: S. cerevisiae tim23-1 growth, BacTiter-Glo luminescence, 24 h; at 20 µM; stronger effect = higher value

Row | SMILES | inhibition
1 | COc1cccc(CN2CCCC(C(=O)c3ccccc3SC)C2)c1O (stereo not given) | 8.13% (inactive)
2 | CCC(C)n1c(O)c(/C=N/Nc2nc3c(c(=O)n(C)c(=O)n3C)n2C)c(=O)[nH]c1=S (stereo not given) | 1.46% (inactive)
3 | COC(=O)C1=C(c2ccc(F)cc2OCc2ccccc2)C[C@@H]2CC[C@H]1N2C(=O)NCc1ccc(C(C)(C)C)cc1 | 19.7% (inactive)
4 | O=c1c2ccccc2nc(-c2ccccc2)n1-c1ccccn1 | 14.3% (inactive)
5 | COC(=O)C1=C(c2ccc(Cl)c(C(F)(F)F)c2)C[C@@H]2CC[C@H]1N2C(=O)NC(C)C | 21.8% (inactive)
6 | O=c1c2ccccc2nc(-c2ccc(Cl)cc2Cl)n1-c1ccncc1 | 35.9% (inactive)
7 | COc1ccc(N2C(=O)/C(=C/c3ccco3)C(=O)NC2=S)cc1 | 11.6% (inactive)
8 | COC(=O)C1=C(c2cc3ccccc3s2)C[C@@H]2CC[C@H]1N2C(=O)NCc1cccc2ccccc12 | 34.5% (inactive)
9 | Cc1ccc(-c2nc3ccccc3c(=O)n2-c2ccc(Br)cn2)cc1 | 52.7% (active)
10 | COc1cccc(N2C(=O)NC(=O)/C(=C\c3ccc([N+](=O)[O-])s3)C2=O)c1 | 50.5% (active)
11 | COP(=O)(OC)C(NC(=O)c1ccc(C)cc1)C(Cl)(Cl)Cl (stereo not given) | -17.8% (inactive)
12 | O=C1NC(=O)N(c2ccccc2)C(=O)/C1=C/c1ccc([N+](=O)[O-])s1 | 41.2% (inactive)
13 | CC(=O)N1CN2CN(C(C)=O)CC(C(=O)c3ccc(Br)cc3)(C2)C1 | 0.81% (inactive)
14 | Cc1cc2ccccn2c1C(C[N+](=O)[O-])c1c(F)cccc1Cl (stereo not given) | 69.2% (active)
15 | O=c1c2ccccc2nc(-c2ccco2)n1-c1ccc(Br)cn1 | 29% (inactive)
